From PubChem BioAssay
Marburg entry inh = qHTS for inhibitors of binding or entry into cells for Marburg Virus | Marburg virus pseudotyped entry inhibition, cell reporter | Potency, µM (doses to about 37.8 µM), for the others: top-dose activity change, negative = inhibition, most hits filed as inhibitors | 300,000 compounds, 1.8% hits | AID 540276, 2011; calls by dose curve; tested in HEK293 cells; further: potency means the concentration at half of the fitted maximal effect
FMDV antiviral = High Throughput Screening for Foot and Mouth Disease Virus Antivirals. FMDV antiviral cell-based qHTS. Potency, µM (titrated, usually from 57.9 µM), inactives show at the top dose activity change, negative = inhibition, actives largely listed as inhibitors. 410,000 compounds, 1.2% hits; calls by dose curve; tested in HEK293T cells; further: read-out not given here; potency means the concentration at half of the fitted maximal effect; nearly all actives have a fitted effect of over 45% in size
HCMV inh = qHTS Assay for inhibitors of the human cytomegalovirus (HCMV); HFF cells, HCMV-luciferase reporter, 72 h; active compounds read low; AID 1259415, 2018; 410,000 compounds, 4.5% hits; activity change, negative = inhibition, % at 57.5 µM; in the data active means activity change below about -60%; inconclusive means no clear call, values can overlap the other calls; inactive means above about -39%
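HFF cells seeded 16 h at 37C, treated with compounds, infected with luciferase-reporter HCMV at MOI 1 PFU/cell; luciferase read at 72 h post infection, normalized to buffer-only and Salinomycin controls.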
LASV entry inh = qHTS for Inhibitors of binding or entry into cells for Lassa Virus; Lassa virus pseudotype entry inhibition, cell reporter; Potency, µM (series often up to 37.9 µM), for the others: at the highest dose activity change, negative = inhibition, actives largely listed as inhibitors; 300,000 compounds, 1.2% hits; calls by dose curve; tested in HEK293 cells; further: potency means the concentration at half of the fitted maximal effect; nearly all actives have a fitted effect of over 50% in size
* = called active by the depositor; ? = inconclusive; . = no result given; [ ] = dose if it differs, or a comment. In the library only some 6.2% were active in any assay of this set; here they are far more common. On the % scale 0 is the no-effect control and ±100 the full control effect.

SMILES	Marburg entry inh	FMDV antiviral	HCMV inh	LASV entry inh
Cc1ccc(C2(CCNCc3ccc(N(C)C)cc3)CCOC(C(C)C)C2)cc1 (stereo unspecified)	?	-25%	-39	?
COc1cccc(-c2nnc3sc(C4CCCCC4)nn23)c1	15%	18%	-84*	-7%
Cc1ccc(S(=O)(=O)Nc2cccc3cccnc23)cc1	?	28µM*	-105*	?
Cc1ccccc1NC(=O)c1ccc(N/N=C/c2ccccc2O)c([N+](=O)[O-])c1	1%	4%	-84*	4%
O=C(NCc1ccccn1)c1ccccc1OCc1ccc(F)cc1	-22%	-24%	1	-4%[46.1 µM]
Brc1nc(-c2ccccc2)nc(-c2ccccc2)c1Br	.	?	29	.
CC(C)(C)c1ccc2c(c1)C(=O)c1ccccc1C2=O	?	6%	-20	8.9µM*
CCOC(=O)Cc1nnc(Nc2cc(C)ccc2C)c2ccccc12	1%[46.1 µM]	-9%	-60*	-1%[46.1 µM]
COc1ccccc1Cc1nc2ccccc2nc1SCC(=O)NCc1ccc(C)cc1	.	2%	17	11%[46.1 µM]
Cc1cccc(C)c1NC(=O)CCn1cnc2ccccc2c1=O	-4%	-11%	?	-3%
COc1cc(CNCCc2ccc(S(N)(=O)=O)cc2)ccc1OCC(=O)NC1CCCCC1	?	-3%	13	4%
O=C(COC(=O)c1cc([N+](=O)[O-])ccc1N1CCOCC1)Nc1ccc(Cl)cn1	?	-22%	-102*	-3%
Cc1ccc2oc(C(=O)NCc3ccccc3)cc(=O)c2c1	-19%[46.1 µM]	-8%	-8	-12%[46.1 µM]
CC1(C(=O)Nc2ccc3nc[nH]c3c2)CCN1C(=O)Cc1ccc(-c2ccccc2)cc1 (stereo unspecified)	.	32µM*	?	.
Cc1c(NC(=O)C(C)N2C(=O)C3C4C=CC(C4)C3C2=O)c(=O)n(-c2ccccc2)n1C (stereo unspecified)	5%	0%	-66*	.
O=S(=O)(c1ccc(F)cc1)c1nc(-c2ccco2)oc1Nc1ccccc1	11%	54%	6	?
NC1=NN=C(c2ccc3c(c2)OCCO3)CS1	11µM*	11µM*	47	7.1µM*
Cc1cccc(C)c1NC(=O)C(c1cccs1)N(Cc1ccco1)C(=O)Cn1nnc2ccccc21 (stereo unspecified)	?	-20%	?	-4%
O=C(Nc1cc(-c2nc3ccccc3s2)ccc1Cl)c1cc2ccccc2o1	.	47%	91	8%[46.1 µM]
CS(=O)(=O)Nc1ccc(C2=NN(C(=O)CCCC(=O)O)C(c3cccs3)C2)cc1 (stereo unspecified)	-16%[46.1 µM]	-1%	-84*	17%[46.1 µM]
COc1nc(Nc2ccc(C(C)=O)cc2)nc(OC)n1	8%	.	64	2%
O=C1c2ccccc2C(=O)N1CCC1(O)C(c2ccccc2)=Nc2ccccc21 (stereo unspecified)	.	33%	-10	.
COc1ccc(CCNC(=O)CSc2nnc(-c3cccc(C)c3)o2)cc1OC	-1%	-13%	-13	16%
COc1ccc(N(CC(=O)N/N=C/c2ccc(-c3ccc([N+](=O)[O-])cc3)o2)S(=O)(=O)c2ccc(C)cc2)cc1	?	-13%	-68*	-14%
Cc1ccc(C)c(/C=C/C(=O)c2ccccc(=O)c2O)c1	?	?	-101*	?
SMILES	Marburg entry inh	FMDV antiviral	HCMV inh	LASV entry inh
COc1ccc(NC(=O)c2sc3nc4c(cc3c2N)CN(Cc2ccccc2)CC4)c(OC)c1	-3%[46.1 µM]	?	-95*	-3%[46.1 µM]
N#C/C(=C/c1ccco1)c1nc2ccccc2s1	?	-8%	195	?
Cc1ccccc1N1C(N)=NC(N)=NC1(C)C	?	-18%	-16	18%
Cc1cccc(S(=O)(=O)c2c(N)n(/N=C/c3ccco3)c3nc4ccccc4nc23)c1	?	20%	-28	-22%
COc1ccc2cc(-c3nc(-c4ccc(N(C)C)cc4)no3)c(=O)oc2c1	.	8%	-39	8%[46.1 µM]
O=C(NCCN1C(=O)S/C(=C\c2ccc(Cl)c(Cl)c2)C1=O)c1cnccn1	-5%	-13%	-66*	-16%
Cc1csc(Cn2c(CN(C)C)nc3ccccc3c2=O)n1	8%	-2%	-1	4%
Cn1nc(C(=O)Nc2ccccc2)c2c1-c1ccccc1S(=O)(=O)C2	0%[46.1 µM]	-7%	-17	-2%[46.1 µM]
CCn1c(O)c(/C=C2\C=NN=C2c2ccc(C)cc2)sc1=S	1%[46.1 µM]	-7%	-9	3%
COc1cc(/C=C2\C(=O)NC(=O)N(CCc3ccc(F)cc3)C2=O)ccc1O	3%	?	47	?
CCOC(=O)c1cnc(N2CC2)nc1N	10µM*	0%	-68*	?
CC1(C(=O)NS(=O)(=O)Cc2ccccc2)CCN1C(=O)Cc1ccccc1 (stereo unspecified)	.	-6%	-14	.
CCN(CC)c1ccc(NC(=O)CSc2nc(-c3cccs3)cc(C(F)(F)F)n2)cc1	-2%[46.1 µM]	-16%	7	0%[46.1 µM]
OCCNCc1cc(Br)ccc1OCc1ccc(Cl)cc1	?	?	-29	-20%
CC(C)CC#Cc1ccc2c(c1)O[C@H](CN(C)C(=O)Nc1ccccc1)[C@@H](C)CN([C@H](C)CO)S2(=O)=O	.	97%	4	.
O=[N+]([O-])c1cc(-n2cnnn2)ccc1N1CCC(Cc2ccccc2)CC1	?	?	-103*	-26%
COc1ccc(-c2noc(N3CCC(C(=O)NC(C)c4ccccc4)CC3)n2)cc1 (stereo unspecified)	.	?	-63*	.
O=C(CC1(O)C(=O)N(CCc2ccccc2)c2ccc(Br)cc21)c1ccccc1 (stereo unspecified)	?	0%	-28	-17%[46.1 µM]
O=S(=O)(c1ccc(Cl)s1)N1CCN(C/C=C/c2ccccc2)CC1	?	-30%	-40	23µM*
COc1ccc(C(=O)c2coc3c2C(=O)C(=O)c2ccccc2-3)cc1	?	41%	68	11µM*
CCN(CC)CC(O)COc1ccccc1C(=O)CCc1ccccc1 (stereo unspecified)	?	.	-16	0%
CC1CCN(C(=O)CN2c3cccc4cccc(c34)S2(=O)=O)CC1	.	-3%	-12	.
CCn1cnc2cc(NC(=O)c3cccs3)ccc21	?	22%	80	?
Cc1ccccc1-n1c(=O)n(CCc2ccccc2)c(=O)c2[nH]cnc21	.	-9%	1	.
O=C(c1ccc(S(=O)(=O)Nc2ccc(F)cc2)cc1)N1CCN(c2ccccn2)CC1	?	-15%	-80*	?
SMILES	Marburg entry inh	FMDV antiviral	HCMV inh	LASV entry inh
O=[N+]([O-])c1ccc(-c2csc(N3CCCCCC3)n2)cc1	-6%	13%	-24	?
CCOc1ccc(CNCCc2ccc(S(N)(=O)=O)cc2)cc1	?	-7%	-1	-10%
Cc1ccc2c(=O)n3c(nc2c1)C(Cc1ccc(O)cc1)NC(=O)c1cc2ccccc2cc1-3 (stereo unspecified)	.	?	-65*	.
COC(=O)c1cc(NC(=O)c2c(F)c(F)c(F)c(F)c2F)cc(C(=O)OC)c1	?	0%	-63*	?
COc1ccc(N2CCN(S(=O)(=O)c3ccc4c(c3)CCCC4)CC2)c([N+](=O)[O-])c1	?	.	-86*	?
O=C(NNC1=Nc2cccc3cccc1c23)c1ccc(Br)cc1	?	0%	-62*	-16%[46.1 µM]
c1cc2c(cc1CCNC1C3CC4CC(C3)CC1C4)OCO2 (stereo unspecified)	?	2%	65	-20%
COc1ccc(-c2oc3ccc(N4CCOCC4)cc3c2C#CCO)cc1	.	28µM*	-67*	.
CC(=O)c1cn(CC(=O)Nc2ccccc2)c2ccccc12	?	?	-73*	?
CN1CCN2c3ccccc3Cc3ccccc3C2C1 (stereo unspecified)	5.6µM*	-27%	?	?
